# According to ChEMBL document CHEMBL1961873, “Compounds: GSK PKIS; Assays: Nanosyn kinase panel” (2012):
# Columns and labels:
# [1] = target: Leukocyte tyrosine kinase receptor (Homo sapiens) (UniProt P29376); conditions: at 1 µM;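 note: each value is the mean inhibition of LTK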
# [2] = target: Tyrosine-protein kinase Lyn (Homo sapiens) (UniProt P07948); conditions: at 0.1 µM
# [3] = target: Tyrosine-protein kinase Lyn (Homo sapiens) (UniProt P07948); conditions: at 1 µM
# [4] = target: Tyrosine-protein kinase Lyn (Homo sapiens) (UniProt P07948); conditions: at 0.1 µM; remark: listed apart in the source
# [5] = target: Tyrosine-protein kinase Lyn (Homo sapiens) (UniProt P07948); conditions: at 1 µM; remark: listed apart in the source
# [6] = target: T1, Tyrosine-protein kinase Mer (Homo sapiens) (UniProt Q12866); conditions: at 0.1 µM
# T1 sequence (whole entry): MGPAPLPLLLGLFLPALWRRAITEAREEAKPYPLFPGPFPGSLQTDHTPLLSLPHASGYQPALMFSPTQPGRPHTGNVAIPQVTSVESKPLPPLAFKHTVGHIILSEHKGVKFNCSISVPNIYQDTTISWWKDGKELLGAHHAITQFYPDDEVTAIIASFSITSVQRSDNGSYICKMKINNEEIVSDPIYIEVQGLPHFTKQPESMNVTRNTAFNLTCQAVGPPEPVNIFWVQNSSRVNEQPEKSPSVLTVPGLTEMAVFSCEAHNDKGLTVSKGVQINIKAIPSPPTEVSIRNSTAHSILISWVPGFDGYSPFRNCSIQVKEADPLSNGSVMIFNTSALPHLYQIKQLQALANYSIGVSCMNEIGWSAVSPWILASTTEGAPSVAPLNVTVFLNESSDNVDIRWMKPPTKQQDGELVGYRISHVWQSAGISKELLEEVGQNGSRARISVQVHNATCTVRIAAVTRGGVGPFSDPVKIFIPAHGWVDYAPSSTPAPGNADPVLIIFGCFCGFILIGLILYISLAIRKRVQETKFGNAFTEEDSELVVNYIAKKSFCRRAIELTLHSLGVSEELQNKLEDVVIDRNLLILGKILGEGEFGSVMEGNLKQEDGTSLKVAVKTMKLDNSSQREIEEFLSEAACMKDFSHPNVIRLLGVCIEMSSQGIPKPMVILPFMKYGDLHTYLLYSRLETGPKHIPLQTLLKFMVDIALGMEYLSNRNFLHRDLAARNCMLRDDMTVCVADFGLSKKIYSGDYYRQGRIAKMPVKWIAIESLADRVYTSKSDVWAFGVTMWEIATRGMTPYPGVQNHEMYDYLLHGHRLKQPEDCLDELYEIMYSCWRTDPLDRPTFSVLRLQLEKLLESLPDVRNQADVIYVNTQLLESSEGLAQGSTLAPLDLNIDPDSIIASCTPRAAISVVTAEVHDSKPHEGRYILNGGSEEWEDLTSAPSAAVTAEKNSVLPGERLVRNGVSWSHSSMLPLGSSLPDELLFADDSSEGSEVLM
# [7] = target: T1, Tyrosine-protein kinase Mer (Homo sapiens); conditions: at 1 µM
# [8] = target: Hepatocyte growth factor receptor (Homo sapiens) (UniProt P08581); conditions: at 0.1 µM
# [9] = target: Hepatocyte growth factor receptor (Homo sapiens) (UniProt P08581); conditions: at 1 µM
# [10] = target: T2, Muscle, skeletal receptor tyrosine-protein kinase (Homo sapiens) (UniProt O15146); conditions: at 0.1 µM
# T2 sequence (whole entry): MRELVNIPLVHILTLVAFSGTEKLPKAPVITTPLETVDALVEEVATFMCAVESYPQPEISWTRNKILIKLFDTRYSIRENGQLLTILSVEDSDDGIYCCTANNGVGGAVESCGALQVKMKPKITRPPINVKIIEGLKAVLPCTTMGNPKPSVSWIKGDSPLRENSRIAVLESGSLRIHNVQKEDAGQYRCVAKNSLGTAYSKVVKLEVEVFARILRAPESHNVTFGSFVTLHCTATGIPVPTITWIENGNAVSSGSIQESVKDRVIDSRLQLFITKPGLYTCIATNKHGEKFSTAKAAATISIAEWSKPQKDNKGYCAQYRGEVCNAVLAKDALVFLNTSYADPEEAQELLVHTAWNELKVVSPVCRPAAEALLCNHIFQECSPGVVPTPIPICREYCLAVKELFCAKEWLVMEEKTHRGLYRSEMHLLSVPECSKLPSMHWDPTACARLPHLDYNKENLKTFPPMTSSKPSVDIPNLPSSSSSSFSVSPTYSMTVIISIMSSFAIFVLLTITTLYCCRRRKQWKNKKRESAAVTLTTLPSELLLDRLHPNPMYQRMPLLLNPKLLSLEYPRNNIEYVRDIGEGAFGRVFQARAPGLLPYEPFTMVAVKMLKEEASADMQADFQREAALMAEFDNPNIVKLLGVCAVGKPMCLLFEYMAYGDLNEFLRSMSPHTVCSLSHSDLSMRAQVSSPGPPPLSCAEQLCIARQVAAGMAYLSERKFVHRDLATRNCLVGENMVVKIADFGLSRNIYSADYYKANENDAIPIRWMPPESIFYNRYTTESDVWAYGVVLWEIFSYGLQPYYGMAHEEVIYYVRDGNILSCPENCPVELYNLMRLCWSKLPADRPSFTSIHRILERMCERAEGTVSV
# [11] = target: T2, Muscle, skeletal receptor tyrosine-protein kinase (Homo sapiens); conditions: at 1 µM
# [12] = target: Platelet-derived growth factor receptor alpha (Homo sapiens) (UniProt P16234); conditions: at 0.1 µM
# [13] = target: Platelet-derived growth factor receptor alpha (Homo sapiens) (UniProt P16234); conditions: at 1 µM
# [14] = tested on: Platelet-derived growth factor receptor alpha (Homo sapiens), P16234 [D842V]; conditions: at 0.1 µM
# [15] = tested on: Platelet-derived growth factor receptor alpha (Homo sapiens), P16234 [D842V]; conditions: at 1 µM
# [16] = tested on: Platelet-derived growth factor receptor alpha (Homo sapiens), P16234 [T674I]; conditions: at 0.1 µM
# [17] = tested on: Platelet-derived growth factor receptor alpha (Homo sapiens), P16234 [T674I]; conditions: at 1 µM
# [18] = tested on: Platelet-derived growth factor receptor alpha (Homo sapiens), P16234 [V561D]; conditions: at 0.1 µM
# [19] = tested on: Platelet-derived growth factor receptor alpha (Homo sapiens), P16234 [V561D]; conditions: at 1 µM
# [20] = target: Platelet-derived growth factor receptor beta (Homo sapiens) (UniProt P09619); conditions: at 0.1 µM;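 note: reported value is the mean percent inhibition of the kinase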
# Chain of Platelet-derived growth factor receptor beta (Homo sapiens) (P09619 whole entry): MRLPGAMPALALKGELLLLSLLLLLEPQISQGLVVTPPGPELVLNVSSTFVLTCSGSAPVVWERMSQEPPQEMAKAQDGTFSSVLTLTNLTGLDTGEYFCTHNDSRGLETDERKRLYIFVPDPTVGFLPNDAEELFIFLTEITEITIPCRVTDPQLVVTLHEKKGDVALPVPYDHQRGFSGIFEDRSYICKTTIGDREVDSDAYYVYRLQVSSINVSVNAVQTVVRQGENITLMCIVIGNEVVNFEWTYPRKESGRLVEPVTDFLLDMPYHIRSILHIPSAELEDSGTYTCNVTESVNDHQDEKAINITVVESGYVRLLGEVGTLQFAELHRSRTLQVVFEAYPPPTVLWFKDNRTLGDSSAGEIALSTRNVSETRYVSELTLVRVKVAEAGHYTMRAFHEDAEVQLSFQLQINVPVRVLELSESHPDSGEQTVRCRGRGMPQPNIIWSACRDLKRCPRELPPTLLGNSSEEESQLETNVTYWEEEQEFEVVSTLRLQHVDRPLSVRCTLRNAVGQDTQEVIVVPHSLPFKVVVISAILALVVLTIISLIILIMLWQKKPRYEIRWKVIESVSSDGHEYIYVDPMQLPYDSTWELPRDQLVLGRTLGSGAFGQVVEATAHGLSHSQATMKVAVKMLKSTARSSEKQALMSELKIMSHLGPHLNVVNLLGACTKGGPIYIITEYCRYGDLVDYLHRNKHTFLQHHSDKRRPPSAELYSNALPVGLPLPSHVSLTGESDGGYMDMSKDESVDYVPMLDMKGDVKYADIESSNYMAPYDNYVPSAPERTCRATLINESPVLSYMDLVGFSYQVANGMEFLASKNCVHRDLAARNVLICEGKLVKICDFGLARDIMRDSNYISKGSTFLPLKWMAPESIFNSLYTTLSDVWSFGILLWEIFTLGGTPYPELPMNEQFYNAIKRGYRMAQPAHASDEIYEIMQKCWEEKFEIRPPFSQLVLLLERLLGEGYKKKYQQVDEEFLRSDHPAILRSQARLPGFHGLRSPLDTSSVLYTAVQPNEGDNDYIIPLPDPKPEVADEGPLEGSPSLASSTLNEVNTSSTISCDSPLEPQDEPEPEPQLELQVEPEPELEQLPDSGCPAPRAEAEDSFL
# Chain of Platelet-derived growth factor receptor alpha (Homo sapiens), P16234 [V561D] (P16234 whole entry V561D): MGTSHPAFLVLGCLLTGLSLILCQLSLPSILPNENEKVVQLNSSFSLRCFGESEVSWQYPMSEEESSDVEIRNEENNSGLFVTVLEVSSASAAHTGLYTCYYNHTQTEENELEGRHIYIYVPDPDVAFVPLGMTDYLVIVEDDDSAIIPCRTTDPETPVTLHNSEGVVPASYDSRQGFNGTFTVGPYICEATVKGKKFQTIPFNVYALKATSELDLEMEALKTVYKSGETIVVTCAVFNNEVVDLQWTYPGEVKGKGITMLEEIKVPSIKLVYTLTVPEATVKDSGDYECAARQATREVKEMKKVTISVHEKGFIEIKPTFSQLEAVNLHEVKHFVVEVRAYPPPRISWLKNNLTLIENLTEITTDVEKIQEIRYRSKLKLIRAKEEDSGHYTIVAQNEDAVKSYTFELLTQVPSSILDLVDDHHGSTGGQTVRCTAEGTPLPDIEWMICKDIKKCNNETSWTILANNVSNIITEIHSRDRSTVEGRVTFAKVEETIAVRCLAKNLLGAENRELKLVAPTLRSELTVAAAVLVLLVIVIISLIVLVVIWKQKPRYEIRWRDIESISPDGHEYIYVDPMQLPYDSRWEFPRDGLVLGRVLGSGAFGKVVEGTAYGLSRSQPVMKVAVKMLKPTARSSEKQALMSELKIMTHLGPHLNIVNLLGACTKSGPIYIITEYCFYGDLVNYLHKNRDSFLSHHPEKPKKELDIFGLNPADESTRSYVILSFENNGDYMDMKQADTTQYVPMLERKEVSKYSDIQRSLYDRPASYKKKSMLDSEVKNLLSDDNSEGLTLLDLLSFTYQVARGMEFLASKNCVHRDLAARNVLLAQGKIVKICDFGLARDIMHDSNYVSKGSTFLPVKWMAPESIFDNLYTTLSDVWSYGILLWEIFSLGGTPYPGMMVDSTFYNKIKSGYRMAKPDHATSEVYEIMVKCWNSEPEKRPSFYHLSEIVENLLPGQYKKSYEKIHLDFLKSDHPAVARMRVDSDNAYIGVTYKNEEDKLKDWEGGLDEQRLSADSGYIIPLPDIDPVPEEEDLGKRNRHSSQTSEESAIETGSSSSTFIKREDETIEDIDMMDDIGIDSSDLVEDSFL
# Chain of Leukocyte tyrosine kinase receptor (Homo sapiens) (P29376 whole entry): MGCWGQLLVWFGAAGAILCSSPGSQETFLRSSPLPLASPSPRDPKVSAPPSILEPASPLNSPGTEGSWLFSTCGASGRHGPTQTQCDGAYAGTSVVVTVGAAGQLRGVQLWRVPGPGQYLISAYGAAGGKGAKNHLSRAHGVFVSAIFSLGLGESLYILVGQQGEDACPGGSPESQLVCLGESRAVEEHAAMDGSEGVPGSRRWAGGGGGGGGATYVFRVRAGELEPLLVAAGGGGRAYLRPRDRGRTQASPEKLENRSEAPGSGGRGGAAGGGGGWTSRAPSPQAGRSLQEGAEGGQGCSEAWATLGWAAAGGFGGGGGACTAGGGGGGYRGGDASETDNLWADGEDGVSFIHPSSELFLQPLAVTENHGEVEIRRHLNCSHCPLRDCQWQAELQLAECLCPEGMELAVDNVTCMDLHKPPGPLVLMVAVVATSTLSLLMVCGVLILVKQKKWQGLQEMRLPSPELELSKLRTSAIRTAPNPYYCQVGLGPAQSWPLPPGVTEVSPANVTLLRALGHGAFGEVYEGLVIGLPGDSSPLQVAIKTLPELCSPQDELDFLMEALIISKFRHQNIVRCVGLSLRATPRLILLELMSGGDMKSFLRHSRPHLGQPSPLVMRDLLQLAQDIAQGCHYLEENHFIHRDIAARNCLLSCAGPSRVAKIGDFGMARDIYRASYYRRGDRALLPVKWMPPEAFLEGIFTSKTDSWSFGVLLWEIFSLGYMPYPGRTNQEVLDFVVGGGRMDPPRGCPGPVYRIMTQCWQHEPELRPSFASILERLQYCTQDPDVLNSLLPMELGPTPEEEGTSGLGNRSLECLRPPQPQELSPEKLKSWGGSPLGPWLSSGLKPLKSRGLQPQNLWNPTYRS
# Chain of Tyrosine-protein kinase Lyn (Homo sapiens) (P07948 2-512 limits assumed): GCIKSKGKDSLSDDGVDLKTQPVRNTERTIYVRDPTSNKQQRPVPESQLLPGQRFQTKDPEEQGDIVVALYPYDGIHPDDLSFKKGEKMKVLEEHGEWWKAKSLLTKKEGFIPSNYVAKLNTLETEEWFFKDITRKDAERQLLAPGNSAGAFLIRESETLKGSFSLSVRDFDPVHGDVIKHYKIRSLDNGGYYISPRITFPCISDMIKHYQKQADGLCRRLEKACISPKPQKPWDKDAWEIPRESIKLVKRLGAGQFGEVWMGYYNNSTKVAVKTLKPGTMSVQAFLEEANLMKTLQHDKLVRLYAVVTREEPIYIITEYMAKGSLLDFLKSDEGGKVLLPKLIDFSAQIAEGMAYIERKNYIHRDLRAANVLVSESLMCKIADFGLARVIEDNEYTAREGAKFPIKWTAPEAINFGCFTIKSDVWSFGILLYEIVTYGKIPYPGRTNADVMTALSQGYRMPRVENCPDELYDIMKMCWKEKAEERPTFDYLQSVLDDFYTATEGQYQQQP
# Chain of Platelet-derived growth factor receptor alpha (Homo sapiens) (P16234 whole entry): as the sequence (P16234 whole entry V561D) above, with D561V counted along it
SMILES,inhibition [1],inhibition [2],inhibition [3],inhibition [4],inhibition [5],inhibition [6],inhibition [7],inhibition [8],inhibition [9],inhibition [10],inhibition [11],inhibition [12],inhibition [13],inhibition [14],inhibition [15],inhibition [16],inhibition [17],inhibition [18],inhibition [19],inhibition [20]
Fc1ccc(-c2ncn(C3CCNCC3)c2-c2ccnc(Oc3ccccc3)n2)cc1,1.61%,2.38%,2.64%,0.89%,1.56%,0.77%,6.11%,5.19%,0.34%,1.71%,-0.77%,5.35%,9.51%,2.07%,4%,1.52%,5.42%,2.95%,5.32%,3.81%
NC(=O)c1sc(-n2cnc3cc(C(F)(F)F)ccc32)cc1OCc1ccccc1Br,4.03%,3.08%,4.62%,2.14%,3.91%,-1.59%,4.52%,-0.38%,8.07%,1.36%,-0.86%,7.64%,6.52%,4.16%,5.38%,3.44%,2.59%,3.5%,4.58%,3.03%
Cc1cc(-c2ccco2)cc(C)c1/C=C/c1cncc(-c2nn[nH]n2)c1,1.64%,1.98%,5.29%,2.99%,3.6%,0.26%,3.44%,4.92%,3.8%,-1.44%,-4.43%,5.56%,9.36%,3.41%,3.27%,2.56%,3.42%,2.25%,7%,0.05%
COc1cccc(COc2cc(-n3cnc4ccccc43)sc2C(N)=O)c1,2.93%,-0.93%,-1.31%,-1.21%,-1.14%,-2.89%,-0.86%,4.83%,2.86%,-1.3%,-3.86%,4.14%,14.5%,0.88%,6.81%,1.86%,-0.65%,0.87%,5.54%,0.6%
Nc1nonc1-c1nc2cnccc2n1C1CCCCC1,2.35%,-2.05%,1.3%,-1.46%,-0.59%,-0.72%,1.5%,-2.89%,7.05%,-1.73%,3.94%,3.7%,18.1%,2.4%,16.9%,1.78%,19.5%,2.95%,14.4%,4.64%
CCn1c(-c2nonc2N)nc2c(C#CCN)ncc(OCCCN)c21,-1.19%,0.47%,2.24%,1.28%,0.49%,0.13%,0.01%,0.78%,4.36%,2.41%,12.2%,7.42%,11.7%,0.26%,8.54%,2.16%,5.96%,4.02%,3.51%,9.08%
COc1cccc(-n2ncc3c(N/N=C/c4ccncc4)ncnc32)c1,6.38%,49%,87.5%,43.2%,85%,6.35%,39.2%,18.9%,49.5%,11.1%,45.6%,43%,79.5%,44.4%,87.3%,25.4%,82.4%,40.4%,84.7%,45%
NS(=O)(=O)c1ccc(N/C=C2\C(=O)Nc3ccc4ncsc4c32)cc1,10.4%,6.6%,28.3%,2.87%,22.1%,0.39%,7.72%,14.9%,43.3%,11%,51.2%,54.4%,86.9%,55.5%,91.5%,15.1%,60.9%,48.2%,90.9%,56.5%
NS(=O)(=O)c1ccc(-c2ccc3c(NC(=O)C4CC4)n[nH]c3c2)cc1,-0.4%,2.87%,3.71%,1.42%,3.29%,0.15%,4.26%,-4.19%,0.32%,3.88%,8.82%,5.05%,15.1%,1.45%,5.77%,2.04%,1.43%,-0.07%,8.8%,6.55%
CCn1c(-c2nonc2N)nc2c(C#CC(C)(C)O)ncc(OCC3CCNCC3)c21,5.07%,3.39%,7.23%,1.8%,5.79%,1.17%,1.7%,1.64%,2.5%,4.04%,3.71%,9.32%,28.6%,4.23%,34.4%,7.44%,29.9%,5.4%,16.6%,12.1%
CCn1c(-c2nonc2N)nc2c(C#CC(C)(C)O)ncc(OC[C@@H]3CCCN3)c21,2.22%,2.35%,1.33%,1.2%,1.89%,-0.41%,-0.43%,5.01%,5.81%,-2.15%,-3.74%,5.65%,24.4%,7.78%,44.4%,4.92%,26.6%,2.28%,22.3%,8.36%
CCn1c(-c2nonc2N)nc2c(C#CC(C)(C)O)nc(O[C@@H](CN)c3ccccc3)cc21,76.6%,2.08%,22.1%,0.81%,16.8%,0.05%,0.57%,3.67%,-0.12%,-1.29%,1.93%,32%,70.5%,49.8%,89.5%,34.5%,86.8%,29.6%,79.3%,50.3%
COc1cc2c(cc1Nc1nc(Nc3ccsc3C(N)=O)c3cc[nH]c3n1)N(C(=O)CN(C)C)CCC2,94.9%,3.9%,5.94%,2.54%,2.25%,1.81%,6.9%,6.76%,7.29%,3.98%,28.6%,11.4%,26.1%,2.44%,3.25%,1.93%,2.94%,3.24%,13.9%,10.4%
COc1cc(C=NNc2ncnc3c2cnn3Cc2ccccc2)ccc1O,-1.02%,7.35%,41.8%,3.91%,35.4%,0.56%,6.34%,-3.62%,7.19%,-1.07%,17.2%,9.07%,43.3%,6.24%,42.1%,-1.14%,1.46%,6.77%,34.3%,6.26%
